Data on 28 compounds can be found in PubChem BioAssay AID1851 (National Center for Advancing Translational Sciences (NCATS), 2009).

Screen size: about 16,000 compounds; about 5,700 (36%) were called active. Not shown: some 24% with an inconclusive outcome. The list shows a part of the results. Values without a mark were called inactive. Calls come from the whole dose curve; as a rule, active = well fitted curve in the direction sought with a large enough effect; inconclusive = small, poorly fitted or top-dose-only effect, or effect the other way; inactive = no such curve, though single readings can be large or run the other way.
% is set by controls: 0 for no effect and ±100 for the full control effect.

Sequence of Cytochrome P450 1A2 (Homo sapiens) (P05177 whole entry, looked up): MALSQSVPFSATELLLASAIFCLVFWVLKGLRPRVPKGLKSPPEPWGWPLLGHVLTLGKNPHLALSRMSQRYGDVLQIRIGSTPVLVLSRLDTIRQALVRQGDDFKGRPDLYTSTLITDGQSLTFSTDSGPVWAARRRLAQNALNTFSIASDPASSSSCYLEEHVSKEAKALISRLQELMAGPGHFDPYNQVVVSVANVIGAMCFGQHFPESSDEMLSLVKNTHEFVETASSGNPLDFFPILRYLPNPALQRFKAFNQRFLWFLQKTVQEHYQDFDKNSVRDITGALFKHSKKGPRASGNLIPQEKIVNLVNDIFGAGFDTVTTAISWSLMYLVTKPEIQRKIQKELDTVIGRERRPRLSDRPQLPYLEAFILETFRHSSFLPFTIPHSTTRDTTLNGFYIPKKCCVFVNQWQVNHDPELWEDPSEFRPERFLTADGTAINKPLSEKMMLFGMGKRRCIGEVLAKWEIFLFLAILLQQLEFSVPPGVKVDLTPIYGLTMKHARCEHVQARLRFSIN

The test concerns the target Cytochrome P450 1A2 (Homo sapiens) (UniProt P05177). The test can be described thus: Cytochrome panel assay with activity outcomes. To be noted: recombinant CYP, pro-luciferin dealkylation, luminescence, p450-cyp1a2; series mostly up to 57.1 µM.
Consider `CCCCN(C)CCCNC(=O)CS(=O)Cc1nc(-c2ccc(OC)c(OC)c2)oc1C` (stereo not drawn), for which the AC50 entry was “inactive”. On to `O=C(O)CCCC[C@H]1CCSS1`, for which the AC50 entry was “inactive”. With `Cn1c(C(F)(F)F)nc2c(=O)oc3ccccc3c21`, the AC50 was 158 nM (active). Turning to `CC(=O)Nc1ccc(N2C(=O)CC(c3ccccc3)CC2=O)cc1`, the AC50 entry is “inactive”. With `CCn1ccc(C(=O)NC2=C(C#N)CCC2)n1`, the AC50 was 6310 nM (active).

As to `CC(=O)SC[C@@H](Cc1ccccc1)C(=O)NCC(=O)OCc1ccccc1`, the AC50 is 2510 nM (active). Turning to `C=CC1=C[C@@H](O)C2OC2C12OCCCO2` (stereo partly drawn), the activity, negative = inhibition was -8.77% [at 11.4 µM].

Take `Nc1ccc(S(=O)(=O)Nc2cnc3ccccc3n2)cc1`: the AC50 entry was “inactive”. For `COc1ccc(NC(=O)N2CCC3(CC2)CCN(C(=O)c2cccn2C)CC3)cc1`, the AC50 entry was “inactive”. As for `CC(C)NC(=O)N1CCCC2(CCN(C(=O)c3cc(C(F)(F)F)cc(C(F)(F)F)c3)CC2)C1`, the AC50 entry was “inactive”. For `CC1=N[C@@](C)(COC(=O)[C@]2(C)N[C@](C)(CO)CO2)COC1=O`, the activity, negative = inhibition was 6.88% [at 2.29 µM].

On to `CSC1=N/C(=C\c2ccc(C)cc2)C(=O)S1`, for which the AC50 is 2820 nM (active). For the compound `OC[C@@H]1O[C@@H](n2cnc3c(NC4CCCC4)ncnc32)[C@H](O)[C@H]1O`, the AC50 result was “inactive”. Take `Oc1ccc(-c2nc(-c3ccc(F)cc3)c(-c3ccncc3)[nH]2)cc1`: the AC50 was 15800 nM (active). Still for that read-out and setting: the result for `COc1ccc(-n2c(-c3ccccc3)nc(=S)c3c2CCCC3)cc1` reads “inactive”; that for `CCn1c(SCc2ccc(C#N)cc2)nnc1-c1ccc(S(=O)(=O)N2CCCCC2)cc1`, “inactive”; that for `Nc1nc(=S)[nH]c2c1C1(CCCC1)Cc1ccccc1-2`, 891 nM (active). Take `Cn1c(SCc2nc3ccccc3n2CCO)nc2ccccc21`: the AC50 is 10000 nM (active). Take `CN(C)c1ccc(-c2nc(NCc3cccnc3)c3ccccc3n2)cc1`: the AC50 is 1580 nM (active). For `O=C(O)c1c(Cl)c(Cl)c(Cl)c(Cl)c1C(=O)Nc1ccc2cn[nH]c2c1`, the AC50 was 200 nM (active). As for `Cc1cc(NC(=O)c2ccccc2Cl)c(C(C)C)cc1O`, the AC50 is 3550 nM (active). Turning to `CS(=O)(=O)Nc1cccc(-c2ccc3ncnc(N4CCOCC4)c3c2)c1`, the AC50 is 12600 nM (active). As for `CC(C)C(NC(=O)C1CCCCC1)C(=O)NC1CCN(Cc2ccccc2)CC1` (stereo not drawn), the AC50 entry was “inactive”. The same measure, in the same setting: the result for `Cc1nc2ccccc2n1CC(=O)N/N=C\C=C\c1ccccc1` reads 5010 nM (active); that for `COc1ccc(OC)c2[nH]c(=O)c(CCNC(=O)c3ccc(S(=O)(=O)N(C)C)cc3)cc12`, “inactive”.

In the case of `COC(=O)N1CCC[C@@]2(CCN(C(=O)Nc3cccc(C#N)c3)C2)C1`, the AC50 entry was “inactive”. With `COc1cc(OC)c(C#N)c(S(=O)(=O)Cc2ccccc2)c1`, the AC50 was 15800 nM (active). Consider `COc1ccc2[nH]c(-c3ccccc3)c(CCNC(C)=O)c2c1`, for which the AC50 is 1260 nM (active).

By AC50 is commonly meant the concentration at which the activity in the assay is half-maximal.
